Measured values from publication PMC7862700, “An all-to-all approach to the identification of sequence-specific readers for epigenetic DNA modifications on cytosine”.

How the values were obtained:
Test in all cases: DAPPL (digital affinity profiling via proximity ligation, sequencing); 10 mM Tris-HCl pH 7.5, 50 mM NaCl, 1 mM DTT, 4% glycerol, room temperature, 30 min; GST-TFs on glutathione beads, 16-mer random dsDNA library, 0.1% formaldehyde crosslink after washing; high values mean tight binding
Details in all cases: protein: recombinant; tags: N-terminal GST; dsDNA, one strand shown
FLI1 = target: T1, FLI1 (Homo sapiens, UniProt Q01543 1-452)
T1 sequence: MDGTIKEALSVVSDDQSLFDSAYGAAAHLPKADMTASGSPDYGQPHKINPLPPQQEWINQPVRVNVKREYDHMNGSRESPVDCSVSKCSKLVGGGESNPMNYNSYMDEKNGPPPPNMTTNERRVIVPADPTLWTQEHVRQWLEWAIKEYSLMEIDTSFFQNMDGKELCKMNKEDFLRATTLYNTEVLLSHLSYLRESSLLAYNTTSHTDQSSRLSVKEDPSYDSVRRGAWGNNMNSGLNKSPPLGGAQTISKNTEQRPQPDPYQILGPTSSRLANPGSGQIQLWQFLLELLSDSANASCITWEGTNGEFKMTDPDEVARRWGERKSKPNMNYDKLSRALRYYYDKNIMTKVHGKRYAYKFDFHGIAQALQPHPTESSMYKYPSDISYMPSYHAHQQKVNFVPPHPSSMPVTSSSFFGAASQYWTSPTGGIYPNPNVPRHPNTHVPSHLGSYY
Outline: (§1)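 After expression in yeast as GST fusions, human transcription factors were bound to glutathione beads, DNA-barcoded and mixed with a tag-only sample. The pools were incubated with 200 nmole of a 16-mer random double-stranded DNA library in Tris/NaCl/DTT/glycerol buffer (30 min, room temperature), washed and crosslinked with 0.1% formaldehyde. Proximity ligation with BsaI/T4 ligase ran for 1 h at 37 °C, before PCR amplification and sequencing on an Illumina NextSeq500. Binding signal is a hexamer's read frequency for a factor divided by its frequency for the tag-only sample.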

ELK1 = target: T2, ELK1 (Homo sapiens, UniProt P19419 1-428)
T2 sequence: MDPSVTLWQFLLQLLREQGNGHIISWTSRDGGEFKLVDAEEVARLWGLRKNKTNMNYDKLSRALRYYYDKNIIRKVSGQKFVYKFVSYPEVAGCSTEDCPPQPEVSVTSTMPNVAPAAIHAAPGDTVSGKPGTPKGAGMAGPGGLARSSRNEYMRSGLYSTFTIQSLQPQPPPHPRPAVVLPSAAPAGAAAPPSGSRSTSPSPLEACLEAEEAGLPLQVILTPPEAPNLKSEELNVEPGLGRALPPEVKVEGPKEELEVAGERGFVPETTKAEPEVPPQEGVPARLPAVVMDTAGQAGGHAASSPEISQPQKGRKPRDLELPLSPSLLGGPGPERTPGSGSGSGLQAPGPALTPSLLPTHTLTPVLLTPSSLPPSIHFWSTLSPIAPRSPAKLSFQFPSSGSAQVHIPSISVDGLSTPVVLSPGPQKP
Outline: as §1

GABPA = target: T3, GABPA (Homo sapiens, UniProt Q06546 1-454)
T3 sequence: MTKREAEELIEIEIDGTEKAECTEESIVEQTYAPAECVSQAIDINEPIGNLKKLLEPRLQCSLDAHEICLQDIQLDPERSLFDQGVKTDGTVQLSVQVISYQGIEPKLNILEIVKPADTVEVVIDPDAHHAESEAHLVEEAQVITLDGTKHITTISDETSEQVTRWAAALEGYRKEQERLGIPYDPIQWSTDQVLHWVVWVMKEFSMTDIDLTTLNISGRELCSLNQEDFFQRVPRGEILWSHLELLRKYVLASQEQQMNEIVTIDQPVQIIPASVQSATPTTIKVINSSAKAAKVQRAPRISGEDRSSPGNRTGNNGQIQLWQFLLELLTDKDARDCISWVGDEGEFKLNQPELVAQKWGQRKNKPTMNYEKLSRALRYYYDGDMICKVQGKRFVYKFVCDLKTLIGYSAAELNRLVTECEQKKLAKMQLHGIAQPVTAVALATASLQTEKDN
Outline: as §1

ERG = target: T4, ERG (Homo sapiens, UniProt P11308 1-479)
T4 sequence: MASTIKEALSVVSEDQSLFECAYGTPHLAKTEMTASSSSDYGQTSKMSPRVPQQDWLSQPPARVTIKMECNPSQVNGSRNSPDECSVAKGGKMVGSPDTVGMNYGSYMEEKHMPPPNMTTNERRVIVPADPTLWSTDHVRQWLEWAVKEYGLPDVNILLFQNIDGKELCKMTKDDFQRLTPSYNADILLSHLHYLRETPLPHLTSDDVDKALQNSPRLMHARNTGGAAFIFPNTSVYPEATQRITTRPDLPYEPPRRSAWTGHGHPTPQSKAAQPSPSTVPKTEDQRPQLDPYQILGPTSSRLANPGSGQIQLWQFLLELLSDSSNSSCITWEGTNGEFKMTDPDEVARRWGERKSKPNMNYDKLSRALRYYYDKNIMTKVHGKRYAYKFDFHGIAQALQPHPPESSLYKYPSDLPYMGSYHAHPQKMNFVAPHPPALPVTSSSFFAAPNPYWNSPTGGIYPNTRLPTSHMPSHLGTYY
Outline: as §1

ELF1 = ELF1 (Homo sapiens, UniProt P32519 1-619)
Outline: as §1

EHF = target: T5, EHF (Homo sapiens, UniProt Q9NZC4 1-300)
T5 sequence: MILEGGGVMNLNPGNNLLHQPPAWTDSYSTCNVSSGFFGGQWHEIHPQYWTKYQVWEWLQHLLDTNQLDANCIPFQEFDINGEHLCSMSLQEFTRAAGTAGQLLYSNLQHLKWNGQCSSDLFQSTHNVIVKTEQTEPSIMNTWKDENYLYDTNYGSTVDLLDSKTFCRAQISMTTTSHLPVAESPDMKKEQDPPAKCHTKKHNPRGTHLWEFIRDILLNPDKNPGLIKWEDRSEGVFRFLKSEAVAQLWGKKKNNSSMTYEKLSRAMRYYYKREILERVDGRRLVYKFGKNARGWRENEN
Outline: as §1

SPI1 = SPI1 (Homo sapiens, UniProt P17947 1-270)
Outline: as §1

SPIB = SPIB (Homo sapiens, UniProt Q01892 1-262)
Outline: as §1

FEV = target: T6, FEV (Homo sapiens, UniProt Q99581 1-238)
T6 sequence: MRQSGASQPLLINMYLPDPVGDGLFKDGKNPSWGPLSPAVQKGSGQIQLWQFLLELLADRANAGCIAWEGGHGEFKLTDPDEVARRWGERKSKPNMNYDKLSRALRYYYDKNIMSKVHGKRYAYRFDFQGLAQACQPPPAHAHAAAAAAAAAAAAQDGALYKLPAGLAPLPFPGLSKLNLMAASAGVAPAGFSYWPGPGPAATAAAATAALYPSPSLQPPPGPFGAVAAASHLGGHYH
Outline: as §1

ETV5 = ETV5 (Homo sapiens, UniProt P41161 1-510)
Outline: as §1

SPIC = target: T7, SPIC (Homo sapiens, UniProt Q8N5J4 1-248)
T7 sequence: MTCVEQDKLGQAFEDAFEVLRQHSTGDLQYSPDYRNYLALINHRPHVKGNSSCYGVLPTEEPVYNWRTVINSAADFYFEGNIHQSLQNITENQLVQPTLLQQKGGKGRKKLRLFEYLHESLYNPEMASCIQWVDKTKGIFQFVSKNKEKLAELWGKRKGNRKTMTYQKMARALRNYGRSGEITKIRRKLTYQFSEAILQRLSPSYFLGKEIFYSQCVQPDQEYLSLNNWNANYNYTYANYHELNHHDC
Outline: as §1

ELF4 = ELF4 (Homo sapiens, UniProt Q99607 1-663)
Outline: as §1

ELK4 = target: T8, ELK4 (Homo sapiens, UniProt P28324-2 1-405)
T8 sequence: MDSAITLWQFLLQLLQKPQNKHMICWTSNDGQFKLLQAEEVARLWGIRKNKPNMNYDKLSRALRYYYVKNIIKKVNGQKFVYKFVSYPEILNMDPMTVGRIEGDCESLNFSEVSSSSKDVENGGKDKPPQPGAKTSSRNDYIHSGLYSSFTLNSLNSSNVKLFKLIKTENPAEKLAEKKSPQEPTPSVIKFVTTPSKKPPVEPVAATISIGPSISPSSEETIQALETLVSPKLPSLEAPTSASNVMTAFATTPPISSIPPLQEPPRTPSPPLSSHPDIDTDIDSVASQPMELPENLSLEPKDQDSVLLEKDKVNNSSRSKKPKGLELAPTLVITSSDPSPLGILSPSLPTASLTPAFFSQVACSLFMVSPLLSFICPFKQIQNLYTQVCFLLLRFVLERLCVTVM
Outline: as §1

ETV2 = target: T9, ETV2 (Homo sapiens, UniProt O00321 1-342)
T9 sequence: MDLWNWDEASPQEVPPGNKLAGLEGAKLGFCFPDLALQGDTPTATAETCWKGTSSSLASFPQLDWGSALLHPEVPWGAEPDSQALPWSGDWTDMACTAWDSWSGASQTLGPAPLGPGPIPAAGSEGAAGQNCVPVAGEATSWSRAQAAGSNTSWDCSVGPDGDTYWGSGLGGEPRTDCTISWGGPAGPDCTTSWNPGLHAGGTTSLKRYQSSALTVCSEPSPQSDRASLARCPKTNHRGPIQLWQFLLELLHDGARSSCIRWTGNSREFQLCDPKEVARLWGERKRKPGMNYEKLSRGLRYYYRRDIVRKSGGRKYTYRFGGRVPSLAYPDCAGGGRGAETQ
Outline: as §1

ELF3 = target: T10, ELF3 (Homo sapiens, UniProt P78545 1-371)
T10 sequence: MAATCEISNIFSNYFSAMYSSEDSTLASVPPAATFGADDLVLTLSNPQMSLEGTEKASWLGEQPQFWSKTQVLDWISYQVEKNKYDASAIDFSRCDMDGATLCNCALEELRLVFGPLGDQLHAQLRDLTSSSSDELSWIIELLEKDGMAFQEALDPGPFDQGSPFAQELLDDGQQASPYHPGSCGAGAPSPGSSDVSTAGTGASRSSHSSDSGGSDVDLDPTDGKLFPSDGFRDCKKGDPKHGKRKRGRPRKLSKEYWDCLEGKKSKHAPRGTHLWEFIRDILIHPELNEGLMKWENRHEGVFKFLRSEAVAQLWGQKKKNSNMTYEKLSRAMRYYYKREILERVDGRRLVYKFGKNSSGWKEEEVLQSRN
Outline: as §1

ETV1 = ETV1 (Homo sapiens, UniProt P50549 1-477)
Outline: as §1

ELK3 = target: T11, ELK3 (Homo sapiens, UniProt P41970 1-407)
T11 sequence: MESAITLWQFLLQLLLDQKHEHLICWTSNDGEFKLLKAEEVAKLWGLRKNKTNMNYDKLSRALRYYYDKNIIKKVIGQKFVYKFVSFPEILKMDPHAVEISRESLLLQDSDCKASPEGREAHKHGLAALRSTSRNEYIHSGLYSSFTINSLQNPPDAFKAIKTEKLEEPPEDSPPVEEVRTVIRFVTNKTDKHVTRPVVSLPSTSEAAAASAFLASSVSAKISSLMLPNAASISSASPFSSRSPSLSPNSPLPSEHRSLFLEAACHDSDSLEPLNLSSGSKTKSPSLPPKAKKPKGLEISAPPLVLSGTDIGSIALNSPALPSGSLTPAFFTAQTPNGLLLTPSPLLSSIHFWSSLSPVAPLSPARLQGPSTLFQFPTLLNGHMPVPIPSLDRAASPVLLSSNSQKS
Outline: as §1

Chain of ETV1 (P50549 whole entry): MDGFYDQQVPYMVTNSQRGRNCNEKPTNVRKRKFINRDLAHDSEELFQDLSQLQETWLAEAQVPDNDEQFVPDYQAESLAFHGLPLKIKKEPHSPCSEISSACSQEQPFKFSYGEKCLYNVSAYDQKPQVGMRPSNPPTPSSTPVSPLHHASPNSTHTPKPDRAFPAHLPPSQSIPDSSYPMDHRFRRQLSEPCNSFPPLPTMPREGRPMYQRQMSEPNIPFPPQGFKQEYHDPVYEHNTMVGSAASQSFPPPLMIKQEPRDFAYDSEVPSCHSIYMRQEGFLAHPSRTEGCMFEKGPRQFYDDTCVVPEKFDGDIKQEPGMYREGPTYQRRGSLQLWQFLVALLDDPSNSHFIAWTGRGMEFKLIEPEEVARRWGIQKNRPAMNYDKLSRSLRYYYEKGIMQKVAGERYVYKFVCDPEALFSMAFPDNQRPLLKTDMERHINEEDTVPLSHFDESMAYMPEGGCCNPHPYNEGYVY
Chain of ELF1 (P32519 whole entry): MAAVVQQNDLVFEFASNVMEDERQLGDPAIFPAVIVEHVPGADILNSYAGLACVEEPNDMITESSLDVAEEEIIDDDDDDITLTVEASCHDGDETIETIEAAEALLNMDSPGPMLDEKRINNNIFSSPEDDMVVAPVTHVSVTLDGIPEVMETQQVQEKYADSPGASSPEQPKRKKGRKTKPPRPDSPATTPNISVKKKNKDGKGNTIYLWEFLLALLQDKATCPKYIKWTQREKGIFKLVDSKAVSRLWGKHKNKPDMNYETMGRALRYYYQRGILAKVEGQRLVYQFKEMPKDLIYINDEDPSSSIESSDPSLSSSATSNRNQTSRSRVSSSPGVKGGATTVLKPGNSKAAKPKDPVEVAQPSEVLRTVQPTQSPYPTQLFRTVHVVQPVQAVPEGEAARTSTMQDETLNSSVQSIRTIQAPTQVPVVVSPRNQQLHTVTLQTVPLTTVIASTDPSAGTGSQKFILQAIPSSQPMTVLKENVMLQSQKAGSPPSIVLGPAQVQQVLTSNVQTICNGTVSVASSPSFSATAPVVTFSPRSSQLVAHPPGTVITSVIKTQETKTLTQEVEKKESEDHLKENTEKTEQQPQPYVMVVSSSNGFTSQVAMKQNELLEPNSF
Chain of ELF4 (Q99607 whole entry): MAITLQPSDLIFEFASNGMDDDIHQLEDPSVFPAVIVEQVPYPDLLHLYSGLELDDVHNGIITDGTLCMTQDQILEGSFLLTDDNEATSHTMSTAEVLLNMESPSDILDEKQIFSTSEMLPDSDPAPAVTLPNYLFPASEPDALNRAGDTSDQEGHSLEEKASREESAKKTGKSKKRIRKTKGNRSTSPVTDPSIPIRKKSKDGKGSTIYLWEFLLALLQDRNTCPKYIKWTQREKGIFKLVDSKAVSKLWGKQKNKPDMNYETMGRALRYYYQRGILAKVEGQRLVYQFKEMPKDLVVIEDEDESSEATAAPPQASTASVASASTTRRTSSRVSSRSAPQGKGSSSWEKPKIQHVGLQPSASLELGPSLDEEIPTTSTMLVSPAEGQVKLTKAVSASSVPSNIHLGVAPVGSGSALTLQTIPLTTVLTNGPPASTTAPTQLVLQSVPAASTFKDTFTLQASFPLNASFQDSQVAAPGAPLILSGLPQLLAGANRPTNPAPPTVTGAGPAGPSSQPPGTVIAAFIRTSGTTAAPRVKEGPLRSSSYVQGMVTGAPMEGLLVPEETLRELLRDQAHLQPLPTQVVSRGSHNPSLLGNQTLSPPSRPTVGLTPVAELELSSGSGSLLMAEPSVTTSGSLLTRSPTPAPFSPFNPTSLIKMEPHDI
Chain of SPIB (Q01892 whole entry): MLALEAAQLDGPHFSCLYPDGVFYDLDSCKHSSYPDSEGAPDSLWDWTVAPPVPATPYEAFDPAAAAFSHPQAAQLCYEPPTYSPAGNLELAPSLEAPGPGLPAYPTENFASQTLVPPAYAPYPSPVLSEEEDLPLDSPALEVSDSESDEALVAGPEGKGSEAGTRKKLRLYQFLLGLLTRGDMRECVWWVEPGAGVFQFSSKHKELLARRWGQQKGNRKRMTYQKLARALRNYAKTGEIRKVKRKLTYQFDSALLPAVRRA
Chain of ETV5 (P41161 whole entry): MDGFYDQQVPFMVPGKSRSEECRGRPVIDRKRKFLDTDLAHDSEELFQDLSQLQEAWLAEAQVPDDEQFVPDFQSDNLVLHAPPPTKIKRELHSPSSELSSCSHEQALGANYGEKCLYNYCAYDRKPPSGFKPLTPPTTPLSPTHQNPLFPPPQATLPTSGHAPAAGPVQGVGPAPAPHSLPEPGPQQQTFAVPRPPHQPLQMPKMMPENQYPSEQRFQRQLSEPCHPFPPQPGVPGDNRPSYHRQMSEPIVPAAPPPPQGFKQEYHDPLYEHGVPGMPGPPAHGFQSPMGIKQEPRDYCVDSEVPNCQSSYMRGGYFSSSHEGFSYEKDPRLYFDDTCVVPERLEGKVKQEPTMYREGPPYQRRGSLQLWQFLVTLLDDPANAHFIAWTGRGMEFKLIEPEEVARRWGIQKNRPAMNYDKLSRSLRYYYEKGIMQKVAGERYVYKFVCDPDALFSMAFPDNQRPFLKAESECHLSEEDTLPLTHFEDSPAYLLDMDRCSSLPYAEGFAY

Sequence | binding signal (FLI1) | binding signal (ELK1) | binding signal (GABPA) | binding signal (ERG) | binding signal (ELF1) | binding signal (EHF) | binding signal (SPI1) | binding signal (SPIB) | binding signal (FEV) | binding signal (ETV5) | binding signal (SPIC) | binding signal (ELF4) | binding signal (ELK4) | binding signal (ETV2) | binding signal (ELF3) | binding signal (ETV1) | binding signal (ELK3)
CCGCGT | 1.29 fold enrichment (6-mer frequency, TF over GST control) | 1.11 fold enrichment (6-mer frequency, TF over GST control) | 1.06 fold enrichment (6-mer frequency, TF over GST control) | 1.13 fold enrichment (6-mer frequency, TF over GST control) | 1.1 fold enrichment (6-mer frequency, TF over GST control) | 1.18 fold enrichment (6-mer frequency, TF over GST control) | 1.12 fold enrichment (6-mer frequency, TF over GST control) | 1.16 fold enrichment (6-mer frequency, TF over GST control) | 1.13 fold enrichment (6-mer frequency, TF over GST control) | 1.12 fold enrichment (6-mer frequency, TF over GST control) | 1.12 fold enrichment (6-mer frequency, TF over GST control) | 1.18 fold enrichment (6-mer frequency, TF over GST control) | 1.24 fold enrichment (6-mer frequency, TF over GST control) | 1.4 fold enrichment (6-mer frequency, TF over GST control) | 1.16 fold enrichment (6-mer frequency, TF over GST control) | 1.13 fold enrichment (6-mer frequency, TF over GST control) | –
CACACG | 1.14 fold enrichment (6-mer frequency, TF over GST control) | 1.11 fold enrichment (6-mer frequency, TF over GST control) | 1.23 fold enrichment (6-mer frequency, TF over GST control) | 1.07 fold enrichment (6-mer frequency, TF over GST control) | 1.21 fold enrichment (6-mer frequency, TF over GST control) | 1.12 fold enrichment (6-mer frequency, TF over GST control) | 1.08 fold enrichment (6-mer frequency, TF over GST control) | 1.15 fold enrichment (6-mer frequency, TF over GST control) | 1.14 fold enrichment (6-mer frequency, TF over GST control) | 1.11 fold enrichment (6-mer frequency, TF over GST control) | 1.15 fold enrichment (6-mer frequency, TF over GST control) | 1.18 fold enrichment (6-mer frequency, TF over GST control) | 1.17 fold enrichment (6-mer frequency, TF over GST control) | 1.24 fold enrichment (6-mer frequency, TF over GST control) | 1.07 fold enrichment (6-mer frequency, TF over GST control) | 1.16 fold enrichment (6-mer frequency, TF over GST control) | 1.03 fold enrichment (6-mer frequency, TF over GST control)
